Assay results taken from PubChem BioAssay AID1220 (Sanford-Burnham Center for Chemical Genomics, 2008).
About 1,300 (0.68%) of roughly 190,000 compounds were called active. No stated cut-off is given here; in the data, active means inhibition above about 50%; inactive means the rest. The list comes from a sample in which actives are over-represented; it also holds similar structures and randomly drawn compounds.

biological target: Mannose-6-phosphate isomerase (Homo sapiens) (UniProt P34949); test: human PMI inhibitors, high substrate, primary screen, biochemical, fluorescence intensity, high mannose 6-phosphate (AID 1220); conditions: recombinant PMI enzyme, coupled fluorescence intensity; at 20 µM; active compounds read high
Sequence (P34949 whole entry, looked up): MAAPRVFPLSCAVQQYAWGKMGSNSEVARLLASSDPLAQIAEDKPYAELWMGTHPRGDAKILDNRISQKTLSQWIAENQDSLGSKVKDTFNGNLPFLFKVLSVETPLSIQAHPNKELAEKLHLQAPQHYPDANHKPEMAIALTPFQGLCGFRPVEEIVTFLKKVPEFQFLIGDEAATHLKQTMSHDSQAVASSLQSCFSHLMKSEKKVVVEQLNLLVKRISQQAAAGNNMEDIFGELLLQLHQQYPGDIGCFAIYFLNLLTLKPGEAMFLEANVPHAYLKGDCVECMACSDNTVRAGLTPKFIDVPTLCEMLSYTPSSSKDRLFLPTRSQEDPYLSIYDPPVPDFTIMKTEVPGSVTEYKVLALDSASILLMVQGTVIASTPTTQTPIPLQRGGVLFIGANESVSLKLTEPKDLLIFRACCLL

Row | SMILES | inhibition
1 | COc1cc(C2=NOC(C(=O)N3CCCCCC3)C2)cc(OC)c1OC (stereo not drawn) | -5.6% (inactive)
2 | CCOC(=O)/C(C#N)=C/c1ccc(SC)cc1 | -6.5% (inactive)
3 | C=CCNC(=S)N1CCC(C(=O)c2ccc3c(c2)OCCO3)CC1 | 12.3% (inactive)
4 | Cc1ccc(OCC(=O)Nc2nnc(C3CCCO3)s2)c(Br)c1 (stereo not drawn) | 5.8% (inactive)
5 | COC(=O)c1c(C)nsc1NC(=O)Oc1ccccc1 | 50.4% (active)
6 | CN1C=CC2=C(C#N)C(N)C(C#N)(C#N)C(c3ccccc3)C2C1 (stereo not drawn) | 18.5% (inactive)
7 | Cc1ccc(-c2nc(SCC(=O)Nc3cc(S(=O)(=O)N4CCCCC4)ccc3Cl)n[nH]2)cc1 | 10.9% (inactive)
8 | CCOC(=O)c1nn(-c2ccc(C)cc2)cc1O | 1.2% (inactive)
9 | O=C1C2C3C=CC(C4CC34)C2C(=O)N1/N=C/c1ccc(-c2ccc(Cl)cc2[N+](=O)[O-])o1 (stereo not drawn) | 7.4% (inactive)
10 | CCCCc1nnc(NC(=O)CSc2nc(=O)cc(N)n2-c2ccccc2)s1 | 0.8% (inactive)
11 | CC(=O)N(C)C1=C(O)c2ccccc2C(=O)C1=O | 19.6% (inactive)
12 | CCOC(=O)N1CCN(c2cc(=O)n(-c3ccccc3C)c(=O)[nH]2)CC1 | -8% (inactive)
13 | O=C(CN1C(=O)COc2ccccc21)N1CCc2ccccc21 | 1.2% (inactive)
14 | CO[C@H]1C=CO[C@@]2(C)Oc3c(C)c(O)c4c(O)c(c(C=NN5CCN(C6CCCC6)CC5)c(O)c4c3C2=O)NC(=O)C(C)=CC=C[C@H](C)[C@H](O)[C@@H](C)[C@@H](O)[C@@H](C)[C@H](OC(C)=O)[C@@H]1C | 73.8% (active)
15 | COc1cc(CC(C#N)(CO)c2nc3ccccc3[nH]2)ccc1OC(F)F (stereo not drawn) | 16.3% (inactive)
16 | CC(=O)Nc1ccc(NC(=O)CCC(=O)OCC(=O)c2ccc(C)c([N+](=O)[O-])c2)cc1 | -5.6% (inactive)
17 | CC(=O)NCC(=O)N(C)C(C(=O)Nc1ccc2c(c1)OCCO2)c1ccc(C)cc1 (stereo not drawn) | 5.2% (inactive)
18 | CC(C)c1ccc(OC(=O)NCCO)cc1 | 9.1% (inactive)
19 | CCC1CCCCN1C(=O)c1c[nH]c2ccc(S(=O)(=O)N(C)c3ccc(Cl)cc3)cc2c1=O (stereo not drawn) | 1.6% (inactive)
20 | COc1ccc(-n2nc3c(N)n[nH]c3cc2=O)cc1 | -97.5% (inactive)
21 | Cc1nc(-c2ccncc2)sc1C(=O)Nc1ccc(Cl)cc1 | 6.1% (inactive)
22 | CCOC(=O)C1=C(C)NC(=O)NC1c1ccc(N(CC)CC)cc1 (stereo not drawn) | 25.8% (inactive)
23 | CC(SC1CCCC1)C(=O)Nc1ccnn1C(C)C (stereo not drawn) | -2.4% (inactive)
24 | CCOC(=O)Cn1c(=O)oc2cc(S(=O)(=O)Nc3c(C)cc(C)cc3C)ccc21 | 5.9% (inactive)
25 | Cc1c(N=c2scc(-c3ccccc3)n2C)c(=O)n(-c2ccccc2)n1C | -10.5% (inactive)

Row | SMILES | inhibition
26 | CCOC(=O)c1c2ccc(OCC(=O)N/N=C/c3ccccc3C(F)(F)F)cc2n2ccccc12 | 64.2% (active)
27 | COc1ccc(C=Nc2cccc3ncccc23)cc1 | 63.3% (active)
28 | Cc1ccnc(N=Cc2c(O)ccc3oc4c(c23)CCCC4)c1 | 51.1% (active)
29 | Cc1c(Cl)cccc1Nc1nc(N)nc(CSCCO)n1 | -1.1% (inactive)
30 | C(=N\Nc1ccccn1)/c1ccc(N2CCOCC2)cc1 | 23.5% (inactive)
31 | Cc1nc2cc(N)ccc2n1-c1ccccc1 | 21.5% (inactive)
32 | Nc1nonc1-n1nnc(C(=O)O)c1-c1cccs1 | 0.4% (inactive)
33 | O=C(CSc1nnc2ccccn12)Nc1ccc2c(c1)OCO2 | 13.7% (inactive)
34 | O=C(NC(=S)NCCCN1CCOCC1)c1cccc2ccccc12 | 1% (inactive)
35 | CC(=O)NC(c1ccccc1)c1cc([N+](=O)[O-])c2cccnc2c1O (stereo not drawn) | 58% (active)
36 | CCc1nnc(NC(=O)CCC(=O)N2CCN(CCc3ccccc3)CC2)s1 | -5.9% (inactive)
37 | CCCn1cc(S(=O)(=O)CC(=O)Nc2ccc(OCC)cc2)c2ccccc21 | 17.3% (inactive)
38 | Cc1ccc2c(c1)/C(=N/N1C(=O)c3ccccc3C1=O)C(=O)N2 | 8.4% (inactive)
39 | O=C(Sc1cccc2cccnc12)c1ccc(F)cc1 | 11.3% (inactive)
40 | O=C(Cn1cncn1)NCc1ccc(Cl)cc1 | -13.3% (inactive)
41 | CCOC(=O)c1ccccc1NC(=O)CSc1ccccc1 | -10.2% (inactive)
42 | O=c1c2ccccc2nc(-c2cccs2)n1-c1cccc2ccccc12 | -3.7% (inactive)
43 | O=C1CN2NC(=S)N(c3ccc(Cl)cc3)C2=CN1c1ccc(Cl)cc1 | -2.8% (inactive)
44 | O=c1cc(CO)oc(C(Nc2cccc(C(F)(F)F)c2)c2ccccn2)c1O (stereo not drawn) | 43.6% (inactive)
45 | Cc1ccc(S(=O)(=O)Nc2ccc(O)c3ncccc23)cc1 | 27.9% (inactive)
46 | COc1cccc(NC(=S)N(Cc2ccc(Cl)cc2)Cc2ccc(C(=O)O)cc2)c1 | -30.6% (inactive)
47 | Cc1ccc(-c2csc(NC(=O)COc3ccc(N(C)S(=O)(=O)c4ccc(C)cc4)cc3)n2)cc1 | 8.1% (inactive)
48 | COc1ccc(OC)c2sc(NC(=O)CCSc3ccccc3)nc12 | 2.1% (inactive)
49 | Cc1cc(C(=O)COc2cccnc2[N+](=O)[O-])c(C)n1-c1ccccc1 | 53.3% (active)
50 | CCN(CC)C(=O)C(=O)Nc1ccc(OCc2ccccc2)cc1 | 0.5% (inactive)

Row | SMILES | inhibition
51 | CCC1CCCCN1CCNC(=O)C1CCN(S(=O)(=O)c2c(C)noc2C)CC1 (stereo not drawn) | 1.5% (inactive)
52 | O=C(Cc1c(F)cccc1Cl)NC1=NCCS1 | 9.7% (inactive)
53 | O=[N+]([O-])c1ccc(Oc2ccc(F)cc2Br)c2ccncc12 | 50% (active)
54 | CN(C)c1cccc2c(C=C(C#N)C#N)ccc(N(C)C)c12 | 63.9% (active)
55 | Cc1ccc(-c2ccc(=O)n(CC(=O)NCCCN3CCCCC3C)n2)cc1 (stereo not drawn) | 12.3% (inactive)
56 | CCOC(=O)c1nn(-c2ccc(F)cc2)c(=O)c2c(N)scc12 | 62.3% (active)
57 | Cn1cc(C(CC(=O)O)C(=O)O)c2ccccc21 (stereo not drawn) | 4.1% (inactive)
58 | CC(C)(C)C1=CC(=Nc2ccccc2N)C=C(C(C)(C)C)C1=O | -7.5% (inactive)
59 | COCc1nnc(NC(=O)c2ccccc2[N+](=O)[O-])s1 | -1.2% (inactive)
60 | N#C/C(=C1\C(=O)Nc2c(Cl)cc(Cl)cc21)c1nnc2n1CCCCC2 | 51% (active)
61 | N#CC1=C(N)C(C#N)(C#N)C(c2cccnc2)C2CCCC=C12 (stereo not drawn) | 50.3% (active)
62 | O=[N+]([O-])c1ccccc1S(=O)(=O)N1CCN(Cc2cc3c(cc2O)OCO3)CC1 | 59.2% (active)
63 | O=C(O)C1CCCCC1C(=O)Nc1ccccc1F (stereo not drawn) | 7% (inactive)
64 | COC(=O)C1=C(C)N(CCc2ccc(OC)c(OC)c2)C(=O)C1 | -10.6% (inactive)
65 | COc1cc(-c2n[nH]c(=S)n2-c2cc(C(F)(F)F)ccc2Cl)cc(OC)c1OC | 8.8% (inactive)
66 | Cn1nnnc1SCCNCc1ccc(Cl)cc1 | 3.8% (inactive)
67 | COc1ccc(C(=O)N2CCCC2)cc1S(=O)(=O)N1CCC(C)CC1 | 5.6% (inactive)
68 | CN(C)N1C(N)=C(C#N)C(c2ccccc2)C2=C1CCCC2=O (stereo not drawn) | 42.1% (inactive)
69 | Fc1ccccc1CNc1cc(Cl)cc(Cl)c1 | 5.3% (inactive)
70 | COc1cccc(/C=N/NC(=O)C(=O)N/N=C/c2cccc(OC)c2O)c1O | -27.8% (inactive)
71 | CCc1nnc(NC(=O)CSc2nnc(COc3ccc(C)cc3)n2-c2ccccc2)s1 | 8% (inactive)
72 | O=C(NCc1cccnc1)c1ccc(COc2cccc3ccccc23)o1 | 53.2% (active)
73 | CC1=NN(c2nc(-c3ccc(C)cc3)cs2)C(=O)C1N=Nc1ccc2ccccc2c1 (stereo not drawn) | 10.1% (inactive)
74 | C#Cc1ccc([C@@H]2C=C(C(=O)NCc3ccccc3)O[C@H](OCc3ccc(CO)cc3)C2)cc1 | 50.8% (active)
75 | O=c1c2c3c(sc2nc2n1CCCCC2)C(O)CCC3 (stereo not drawn) | 8.9% (inactive)

Row | SMILES | inhibition
76 | CCC(C(=O)Nc1cnccn1)c1ccccc1 (stereo not drawn) | 4% (inactive)
77 | COc1ccc(N=C2C(=O)Nc3ccccc32)cc1 | 43% (inactive)
78 | O=[N+]([O-])c1ccc(N2CCCC2)cc1N1CCCC1 | 50.2% (active)
79 | O=C(Nc1cccc(N=Cc2cc(Cl)cc(Br)c2O)c1)c1ccco1 | 44.4% (inactive)
80 | O=C(C1=C[C@H](c2ccc(C(F)(F)F)cc2)C[C@H](OCCCCO)O1)N1CCOCC1 | -0.7% (inactive)
81 | C=CCOc1c(Br)cc(CNc2ccc(NC(=O)C(C)C)c(OC)c2)cc1OCC | 57.7% (active)
82 | O=C(O)CNc1nc(Cl)ccc1[N+](=O)[O-] | 13.4% (inactive)
83 | CCOc1cc(NC(=S)NCC2CCCO2)c(OCC)cc1NC(=O)CC(C)C (stereo not drawn) | 15.4% (inactive)
84 | Fc1cccc(Cl)c1/C=N/Nc1c(Cl)cncc1Cl | 8.5% (inactive)
85 | CCOc1cc(C)cc2oc(=O)cc(-c3ccccc3)c12 | 6.3% (inactive)
86 | O=C(O)/C(=C\c1ccc(Br)cc1)c1ccc(S(=O)(=O)N2CCCCC2)s1 | 3.7% (inactive)
87 | COC(=O)c1ccccc1NC(=O)COc1ccccc1[N+](=O)[O-] | -1.9% (inactive)
88 | CC(C)c1ccc(C2CC(=O)N3CN(Cc4ccco4)CSC3=C2C#N)cc1 (stereo not drawn) | 76% (active)
89 | CNC(=O)/C(C#N)=C/c1ccc(-c2ccccc2[N+](=O)[O-])o1 | 61% (active)
90 | CC(C)Nc1nc(NC(C)C)nc(C(=O)OCCO)n1 | -5.1% (inactive)
91 | N=C1S/C(=C\c2ccccc2F)C(=O)N1c1ccc(F)cc1 | 3.1% (inactive)
92 | CCCC(=O)OCCNc1cc(Sc2nc3ccccc3[nH]2)c2nonc2c1[N+](=O)[O-] | 33% (inactive)
93 | Cc1cccc(N2CCN(C(=S)Nc3ccc4nc(N5CCOCC5)cc(C)c4c3)CC2C)c1 (stereo not drawn) | 51.9% (active)
94 | CC1CC(C)CN(CC(=O)NC(c2ccccc2)c2ccccc2)C1 (stereo not drawn) | -6.3% (inactive)
95 | O=C(NCc1ccc2c(c1)OCO2)Nc1ccc2nsnc2c1 | 26.7% (inactive)
96 | COc1ccc(/C=C2/CCc3ccccc3C2=O)cc1OC | 29.2% (inactive)
97 | CC(OC(=O)c1cccnc1)C(=O)Nc1ccc2c(c1)OCO2 (stereo not drawn) | 2.7% (inactive)
98 | CCOC(=O)C1(C)C=C(Nc2ccc(C)cc2)C(=O)N1c1ccc(C)cc1 (stereo not drawn) | -5.2% (inactive)
